p53 PUMA act = mutant p53 pathway re-activators, primary screen, cell-based, SW480, luciferase, single point, HTS | SW480 PUMA-promoter luciferase, p53 mutant reactivation | 28,000 tested, 1.5% active | activation, % at 9.98 µM; in the data active means activation above about 52%
ID4 binder = binders of human ID4 protein, primary screen, biochemical, small molecule microarray, single point; DNA-binding protein inhibitor ID-4 (Homo sapiens), P47928; AID 624137, 2012; 31,000 tested, 1.2% active; calls only; Flag-ID4 binding, fluorescence F/B; call rule not given here;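 further: a binder raises fluorescence above local background on the spot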
Target sequence (P47928 whole entry, looked up): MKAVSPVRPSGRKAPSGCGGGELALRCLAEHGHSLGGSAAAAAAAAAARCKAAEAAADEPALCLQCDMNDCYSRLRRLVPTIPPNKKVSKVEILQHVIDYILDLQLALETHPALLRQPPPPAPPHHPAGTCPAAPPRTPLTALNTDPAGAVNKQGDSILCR
STK33 kin inh = STK33 kinase inhibitors, primary screen, biochemical, luminescence, ADP-Glo, MBP substrate; Serine/threonine-protein kinase 33 (Homo sapiens), Q9BYT3; inhibition, % at 12.5 µM; 27,000 tested, 0.44% active; in the data active means inhibition above about 20%
A number is an active result; . = inactive; / = no result given; + = active, no number. Only some compounds are listed: those with a hit (about 2.1% of all), similar ones and a draw of the others.

SMILES	p53 PUMA act	ID4 binder	STK33 kin inh
NCC(=O)Nc1ccc(Br)cc1C(=O)c1ccccc1	113	.	.
CN[C@@H]1C[C@@]2(C)O[C@@H]([C@@H]1OC)n1c3ccccc3c3c4c(c5c6ccccc6n2c5c31)C(=O)NC4	/	/	131
COc1ccc(CN2CCN(CCO)CC2)c(OC)c1C	.	.	.
N#CC(C#N)=Cc1ccc(O)c(O)c1	.	.	.
Cc1ccc2c(c1)-c1cc(C)nn1C(c1cccnc1)N2 (stereo unspecified)	.	.	/
Oc1cc2c(cc1O)C1c3ccccc3CNC1CC2 (stereo unspecified)	.	/	/
Oc1ccc2c3c1OC1c4[nH]c5c(c4CC4(O)C(C2)N(CC2CC2)CCC314)CC1(O)C2Cc3ccc(O)c4c3C1(CCN2CC1CC1)C5O4 (stereo unspecified)	.	/	/
CC(=O)OC[C@]12C[C@H](O)C(C)=C[C@H]1O[C@@H]1[C@H](O)[C@@H](OC(C)=O)[C@@]2(C)[C@]12CO2	/	/	.
CC1(C)C(=O)C=C[C@@]2(C)C1C(=O)C(=O)[C@]1(C)C2CC[C@@]2(C)[C@H](c3ccoc3)C[C@H]3O[C@]321 (stereo partly specified)	/	/	.
CC[C@@H]1/C=C\C=C\C[C@H](C)C(O)[C@](C)(O)C(=O)[C@H](C)C(O)[C@H](C)C(=O)[C@H](C)[C@@H](O)[C@H](C)/C=C/C(=O)O[C@H]2[C@@H](C)[C@@H](CC1)O[C@@]1(CC[C@@H](C)[C@@H](C[C@H](C)O)O1)[C@@H]2C (stereo partly specified)	/	/	.
O=C(N[C@H]1CN2CCC1CC2)c1ccc(Cl)cc1	.	+	/
CO[C@H]1[C@H](O)[C@H](O[C@H]2CC[C@]3(C)C4CC[C@]5(C)[C@H](C6=CC(=O)OC6)CC[C@]5(O)C4CC[C@@H]3C2)O[C@@H](C)[C@@H]1O (stereo partly specified)	/	.	.
Cn1cc(C(=O)C(=O)N[C@H]2CN3CCC2CC3)c2ccccc21	.	.	.
COC(=O)[C@@]1(O)C[C@@H]2O[C@@]1(C)n1c3ccccc3c3c4c(c5c6ccccc6n2c5c31)C(=O)NC4	/	/	107.6
CN1CCN(CC(=O)Nc2ccc(Br)cc2C(=O)c2ccccc2)CC1	.	.	.
COC1=CC(=O)OC(/C=C/c2ccccc2)C1 (stereo unspecified)	89.6	.	.
CCOC(=O)[C@@H]1[C@@H]2NC(=O)N(C)[C@@]1(COCc1ccc(OC)cc1)Oc1ccccc12	/	.	/
CC1CCC/C=C/C2CC(O)CC2C(O)/C=C\C(=O)O1 (stereo unspecified)	.	.	/
C[C@@H]1O[C@@H](O[C@H]2[C@H](O)[C@@H](O)[C@H](O[C@@H]3C=C4CC[C@@H]5C(CC[C@]6(C)[C@@H](c7ccc(=O)oc7)CC[C@]56O)[C@@]4(C)CC3)O[C@@H]2CO)[C@H](O)[C@H](O)[C@H]1O (stereo partly specified)	/	/	.
O=C1c2ccccc2-c2cccc3cccc1c23	/	.	75.5
CCc1ccc(NC2=NCCS2)cc1	61	.	/

Screening data as filed in PubChem.
